Source: PubChem
HCMV antiviral: qHTS Assay for inhibitors of the human cytomegalovirus (HCMV); HFF cells, HCMV-luciferase reporter, 72 h; hits give low values; activity change, negative = inhibition, % at 57.5 µM; 410,000 tested, 4.5% active; in the data active means activity change below about -60%; inconclusive means no clear call, values can overlap the other calls; inactive means above about -39%
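HFF cells seeded 16 h at 37C, treated with compounds, infected with luciferase-reporter HCMV at MOI 1 PFU/cell; luciferase read at 72 h post infection, normalized to buffer-only and Salinomycin controls.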
MARV entry inh: qHTS for inhibitors of binding or entry into cells for Marburg Virus. Marburg virus pseudotyped entry inhibition, cell reporter. Potency, µM (top dose mostly 37.8 µM), without a hit: at the highest dose activity change, negative = inhibition, hits mostly inhibitors. 300,000 tested, 1.8% active; calls by dose curve; tested in HEK293 cells; further: potency means the concentration at half of the fitted maximal effect
FMDV inh: High Throughput Screening for Foot and Mouth Disease Virus Antivirals. AID 1159524, 2015. FMDV antiviral cell-based qHTS. Potency, µM (doses to about 57.9 µM), without a hit: at the highest dose activity change, negative = inhibition, usual class: inhibitors. 410,000 tested, 1.2% active; calls by dose curve; tested in HEK293T cells; further: read-out not given here; potency means the concentration at half of the fitted maximal effect; nearly all actives have a fitted effect of over 45% in size
LASV entry inh: qHTS for Inhibitors of binding or entry into cells for Lassa Virus. AID 540256, 2011. Potency, µM (highest dose often 37.9 µM), for inactives: top-dose activity change, negative = inhibition, actives largely listed as inhibitors. Lassa virus pseudotype entry inhibition, cell reporter. 300,000 tested, 1.2% active; calls by dose curve; tested in HEK293 cells; further: potency means the concentration at half of the fitted maximal effect; nearly all actives have a fitted effect of over 50% in size
HCV inh: qHTS Assay for Inhibitors of Hepatitis C Virus (HCV); 340,000 tested, 3.4% active; AID 651820, 2012; Huh7.5.1 HCVcc-Cre infection, luciferase reporter, 44 h; Potency, µM (titrated, usually from 41.8 µM), for inactives: at the top dose activity change, negative = inhibition, actives largely listed as inhibitors; active means well fitted inhibition curve with a large enough effect; inconclusive means small, poorly fitted or top-dose-only effect, or another doubt; inactive means no such curve, though single readings can be large or run the other way; further: potency means the concentration at half of the fitted maximal effect
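Seed cells (1,000/well) for 4 h; treat with compound and infect with HCVcc-Cre, moi about 0.5. Incubate 44 h, then detect luciferase activity.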
Active calls of the source: *; ? = inconclusive; . = no result shown; [ ] = another dose, or the depositor's remark. This is a sample that favours compounds with a hit; in the whole collection about 7.9% have one here. On the % scale 0 is the no-effect control and ±100 the full control effect.

SMILES	HCMV antiviral	MARV entry inh	FMDV inh	LASV entry inh	HCV inh
Cc1nn(C(=O)CCCC(=O)NCc2ccccc2)c2ccccc12	-21.9	.	-1.2%	.	22.4µM*
O=C(O)CCCN=C1NC2(CCCC2)CC2=C1CCCC2	.	-0.1%	.	.	.
COC(=O)N[C@@H](c1ccc(Cl)cc1)C(C(C)=O)C(=O)OC (some centres not stated)	.	13.5%[14.2 µM]	.	.	.
CCOc1ccc(C(=O)c2cn(CC(=O)Nc3cc(OC)cc(OC)c3)c3ccc(F)cc3c2=O)cc1	12.5	-18.4%[46.1 µM]	9.1%	-14.2%[46.1 µM]	.
COc1ccc(OC)c(-n2nnnc2SCC(=O)Nc2ccc(C(=O)N3CCCCC3)cc2)c1	-64.1*	-22.9%	.	-16.6%	-23.6%
Cc1nc(C)c(-c2ccc(SCc3ccc([N+](=O)[O-])cc3)nn2)s1	?	.	-28.7%	.	31.6µM*
CCN1CCN(c2ccc([N+](=O)[O-])c(Sc3nc4ccccc4[nH]3)c2)CC1	-31.8	?	-14.4%	-3.9%	22.4µM*
CC(C)Oc1ccc(CN=C(N)N=C(N)N)cc1Cl	-74.6*	0.1%[46.1 µM]	?	16.2%	?
COc1ccc(C=C(c2nc3ccccc3s2)c2nc3ccccc3s2)cc1O	-83.5*	?	-7.4%	?	?
CC(C)C(NC(=O)c1ccccn1)c1nnc2n1CCN(Cc1ccc3ccccc3c1)CC2 (configuration not stated)	.	.	-20.4%	.	.
C[C@@H](C(=O)Nc1ccc2ccccc2c1)[C@@H]1C[C@@]1(C)[C@@H](NC(=O)c1ccccc1)c1ccccc1	14.9	-28.7%	1.3%	0.6%	4.1%[8.37 µM]
CCN(CC)c1ccc(C(=O)NC(=S)N2CCN(Cc3ccc4c(c3)OCO4)CC2)cc1	-7.7	2.5%	-18.6%	-4.2%	11.2µM*
CC(C)(C)OC(=O)C[C@H]1C/C=C\C[C@H](CC(=O)NCCO)C(=O)N2CCC[C@@H]2COC1=O	-60.4*	.	-1.6%	.	17.1%
CC1CCCN(S(=O)(=O)c2ccc([N+](=O)[O-])cc2)C1 (configuration not stated)	-26.6	.	-10.8%	.	-4.8%
COc1ccc(-n2c(=O)[nH]cc(C(=O)Nc3ccccc3)c2=O)cc1	-63.8*	.	-6.7%	.	11.7%
CC(C(=O)Nc1ccccc1)N(C)CCOc1ccccc1 (configuration not stated)	-0.9	1.0%[46.1 µM]	4.3%	4.9%	?
O=C(NCc1cccs1)C(=O)NCC(c1ccco1)N1CCN(c2ccccc2F)CC1 (configuration not stated)	0.0	.	-14.6%	.	11.2µM*
O=C(Nc1ccc(-c2csc(Nc3ccccc3)n2)cc1)c1ccccc1	-63.1*	.	-20.5%	.	?
COc1ccc(-c2cc(=O)c3ccccc3[nH]2)cc1	17.1	-7.7%	21.6%	6.2%	4.5%[8.37 µM]
CN(C)CCNC(=O)c1cccc2[nH]c(-c3ccncc3)nc12	-99.9*	?	3.3%	?	?
C=CCn1c(/N=C/c2ccc(OC)cc2)nc2ccccc21	.	.	21.8%	.	11.9%
CC(=O)N1CCc2c(sc(NC(=O)c3ccc(S(=O)(=O)N(C)C)cc3)c2C#N)C1	1.0	1.9%	2.3%	.	14.4%
COc1ccc(-n2c(=O)c3ccc(C(=O)NCc4ccc(C)cc4)cc3n(CC(=O)Nc3ccc(F)cc3)c2=O)cc1	-19.9	?	31.7%	1.3%[46.1 µM]	.
CCCCOc1cccc(NC(=O)c2cccc(C(=O)Nc3cccc(OCCCC)c3)c2)c1	-30.3	.	-14.6%	0.4%[46.1 µM]	.
O=S(=O)(NCC(c1ccco1)S(=O)(=O)c1ccccc1)c1ccccc1 (configuration not stated)	-12.1	.	33.5%	?	.
SMILES	HCMV antiviral	MARV entry inh	FMDV inh	LASV entry inh	HCV inh
Cc1nn(-c2ccccc2Cl)c(Cl)c1/C=N/Nc1nc2ccccc2s1	-93.7*	0.0326µM*	0.0009µM*	1.12µM*	1.3%
Cc1cc(C(=O)COC(=O)Cc2ccc(Br)cc2)c(C)n1C	-14.0	.	-10.2%	.	0.9%
O=C(NCc1ccco1)c1ccc([N+](=O)[O-])o1	-65.5*	2.6%[46.1 µM]	-20.0%	-13.0%	-27.5%
COC(=O)C1=C(C(=O)OC)[C@@H]2N(C)c3ccccc3[C@@]23CCC(=O)N(CCCOC(C)C)C3=N1	.	-9.7%[14.2 µM]	.	.	.
Fc1ccc(-c2ncn(C3CCNCC3)c2-c2ccnc(Oc3ccccc3)n2)cc1	.	.	.	6.28µM*	.
C=CCC(C#N)(c1ccc(OC)c(OC)c1)c1cnccn1 (configuration not stated)	-64.9*	.	-10.4%	.	-0.7%
Cn1c(=N)n(CC(=O)c2ccc(Br)cc2)c2ccccc21	27.3	?	-9.0%	10µM*	6.31µM*
COc1ccc(-n2nnc3c(=O)n(CC(=O)NCC4CCCO4)cnc32)cc1 (configuration not stated)	-101.8*	17.0%	-8.1%	1.1%	1.4%
COC(CNC(=O)c1cccnc1)OC	-61.7*	.	-6.4%	.	8.6%
CCN1CCc2c(sc(NC(=O)c3ccc(S(=O)(=O)N(CC)c4ccccc4)cc3)c2C(N)=O)C1	-31.7	?	25.1µM*	?	?
CCCc1cc(C(=O)Nc2ccc(C(=O)c3ccc(C)cc3)cc2)n(C)n1	-24.2	?	-29.4%	?	10µM*
O=C(N/N=C/c1ccc[nH]1)c1cccc([N+](=O)[O-])c1	-4.7	3.6%	11.1%	?	3.55µM*
COC(=O)Nc1nc2ccc(S(=O)c3ccccc3)cc2[nH]1 (configuration not stated)	-25.5	.	-10.2%	.	.
Cc1cc(C)c(NC(=O)c2ccc3c(c2)NC(=O)C(C)S3)c(C)c1 (configuration not stated)	-29.1	.	?	.	?
Cc1cc(C)c2nc(C)cc(N/N=C/c3ccc(O)cc3)c2c1	-99.9*	?	0.0%	?	11.2µM*
CN(Cc1ccc(Cl)c(Cl)c1)C(=O)c1cccc(S(=O)(=O)N2CCN(Cc3ccccc3)CC2)c1	0.0	.	-20.8%	.	10µM*
N#C/C(=C(\O)Cc1ccccc1)c1nc2ccccc2[nH]1	1.7	-10.0%	11.4%	-2.4%	-9.3%
Cc1[nH]n(-c2ccc([N+](=O)[O-])cc2)c(=O)c1C=NCC1CCCO1 (configuration not stated)	108.3	20.6%[46.1 µM]	29.3%	26.8%	-12.1%
CCc1ccc2oc(C(=O)Nc3cccc(C(F)(F)F)c3)cc(=O)c2c1	-6.2	29.0%[46.1 µM]	-14.2%	8.6%[46.1 µM]	.
